Most compounds without a hit are left out; they make up all but 2.5% or so of the library.
MEKK2wt PB1 HTS – raises or lowers MEK5 binding to wildtype human MEKK2 PB1 domain. Q9Y2U5. bead flow cytometry, Alexa488-MEK5 binding to MEKK2 WT; actives lie on both sides. binding response (% of control), % at 10 µM. 290,000 tested, 1.1% active; in the data active = binding response below about 67% or above about 130%
MEKK3 PB1 HTS – raises or lowers MEK5 binding to the human MEKK3 PB1 domain. Q99759. bead-based flow cytometry, Alexa488-MEK5 binding to MEKK3; actives lie on both sides; 0 = blocked by unlabeled MEK5, 100 = vehicle. binding response (% of control), % at 10 µM. 290,000 tested, 1.4% active. AID 1529;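 active = binding response more than 3 SD above or below the average of its plate-row segment, actives on both sides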;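 note: Alexa488 bead fluorescence after subtracting the streptavidin-only scavenger bead signal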
Target sequence (Q99759 whole entry, looked up, the tested form may be a part): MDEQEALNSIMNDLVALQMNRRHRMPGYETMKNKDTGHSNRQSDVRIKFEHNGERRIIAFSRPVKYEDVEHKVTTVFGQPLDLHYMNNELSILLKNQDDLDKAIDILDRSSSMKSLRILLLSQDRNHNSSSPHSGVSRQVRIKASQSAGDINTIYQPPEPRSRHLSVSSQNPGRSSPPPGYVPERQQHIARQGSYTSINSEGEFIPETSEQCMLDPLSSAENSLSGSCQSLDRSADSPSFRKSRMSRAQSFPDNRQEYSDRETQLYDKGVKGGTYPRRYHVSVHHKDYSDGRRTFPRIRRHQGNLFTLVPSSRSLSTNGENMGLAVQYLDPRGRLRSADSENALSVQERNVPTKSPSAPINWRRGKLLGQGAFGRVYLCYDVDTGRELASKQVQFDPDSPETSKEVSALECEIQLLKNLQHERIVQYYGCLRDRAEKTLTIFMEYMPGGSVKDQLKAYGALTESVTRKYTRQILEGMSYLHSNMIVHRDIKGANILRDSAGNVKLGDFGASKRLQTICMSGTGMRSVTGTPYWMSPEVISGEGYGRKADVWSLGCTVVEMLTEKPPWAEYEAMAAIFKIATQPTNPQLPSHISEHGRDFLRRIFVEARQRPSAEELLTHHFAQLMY
GRK2 aptamer HTS – human GRK2 inhibition via aptamer displacement; 330,000 tested, 0.59% active; bead flow cytometry, FAM-aptamer displacement from GRK2; P25098; inhibition of aptamer binding, % at 10 µM;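 active = inhibition of aptamer binding above 40%, roughly 3 SD of noise, on plates passing a quality check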;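 note: median bead fluorescence of bound FAM aptamer so fluorescent compounds give negative values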
MEKK2 mut-MEK5 – signal of MEK5 binding to mutant human MEKK2 PB1 domain | 290,000 tested, 0.35% active | percent response, % at 10 µM | bead flow cytometry, Alexa488-MEK5 binding to MEKK2 mutant; in the data active = percent response above about 24%, passing the limit was not always enough
* hit, by the source's call; · = not tested or not shown; + = active, no number; [ ] = remark or other dose.

SMILES	MEKK2wt PB1 HTS	MEKK3 PB1 HTS	GRK2 aptamer HTS	MEKK2 mut-MEK5
CCOc1cccc2sc(N(CCN(C)C)C(=O)/C=C/c3cccs3)nc12	144*	105	0	26*
Cc1noc(C)c1CSCC(=O)Nc1cc(C(F)(F)F)ccc1N1CCOCC1	·	·	0	·
COc1ccc(CCNc2nc(-c3sc(N)nc3C)cs2)cc1OC	102	101	2	-1
Cc1cccc(N(C(=O)c2snc(C(N)=O)c2N)C(C(=O)NCC2CCCO2)c2ccc(N(C)C)cc2)c1C (stereo not drawn)	101	100	99*	1
O=C(NNC(=O)C1CC1)c1cc(Cl)nc2ccccc12	107	105	75*	4
COc1ccc(C)c2sc(N(CCN(C)C)C(=O)/C=C/c3cccs3)nc12	145*	103	0	13
CCN(CC)CCNC(=O)c1ccc(NC(=O)c2ccc(C(=O)c3ccccc3)cc2)cc1	·	·	0	·
COc1ccc(NC(=O)COC(=O)c2cc3c(s2)CCC3)cc1	·	·	43*	·
CCc1ccc(CCC(=O)Nc2ncc(Cc3ccccc3Cl)s2)o1	113	163*	2	1
COc1cccc2sc(N(CCN(C)C)C(=O)c3ccc4c(c3)CCCC4)nc12	130	104	0	16
COCC(C)NC(=O)C(C)N1c2cccc3cccc(c23)S1(=O)=O (stereo not drawn)	100	102	0	-2
Cc1cc(C(C)(C)C)ccc1OCCCCN1CCCC1	105	102	0	-1
C=CCC[C@H](Cc1ccc(F)cc1)C(=O)OC[C@@H](NC(=O)[C@H](CC=C)CC(=O)NCCO)C(C)(C)C	·	·	0	·
CC1(C)Cc2c(sc(NC(=O)c3ccc(C(=O)c4ccccc4)cc3)c2C(N)=O)C(C)(C)N1	150*	106	0	22
Oc1cccc(C(O)CNCc2ccc(OCc3ccc(Cl)cc3Cl)cc2)c1 (stereo not drawn)	155*	107	0	8
CCN(CC)C(=O)C1CCCN(c2ccc([N+](=O)[O-])cc2/C=N/NC(=O)c2cccc(Br)c2)C1 (stereo not drawn)	101	107	0	3
O=C(COC(=O)c1cccc(S(=O)(=O)N2CCc3ccccc32)c1)Nc1ccc(Cl)cn1	99	92	5	1
COc1cc(OC)c(NC(=O)C2CCCO2)cc1Cl (stereo not drawn)	104	104	0	0
CCN(CC)CCNC(=O)C1CCN(S(=O)(=O)c2c(C)noc2/C=C/c2ccccc2F)CC1	136*	107	0	11
Cc1ccc(Cc2c(C)nc3nc(SCC(=O)NCCCN4CCCC4)nn3c2C)cc1	147*	109	0	21
COc1cccc2sc(N(CCCN(C)C)C(=O)c3ccc(S(=O)(=O)N4CCc5ccccc5C4)cc3)nc12	192*	107	0	38*
CCOC(=O)Cc1nnc(NC(=O)CSc2ncc(-c3ccccc3)nn2)s1	86	83	0	-17
COc1nc(Oc2ccc(=O)[nH]n2)nc(N2CCOCC2)n1	98	102	0	5
CCN(c1ccccc1)S(=O)(=O)c1ccc(C(=O)N(CCCN(C)C)c2nc3cc4c(cc3s2)OCO4)cc1	158*	106	0	25*
COc1ccccc1/C=C/CN1CCC(n2nccc2NC(=O)CCc2ccccc2)CC1	138*	103	0	11
SMILES	MEKK2wt PB1 HTS	MEKK3 PB1 HTS	GRK2 aptamer HTS	MEKK2 mut-MEK5
O=C(CN1CCCC1)NC12CC3CC(CC(C3)C1)C2	94	98	6	-2
COc1cc(NC(=S)NCCCO)c(OC)cc1Cl	104	104	42*	10
CC1CCCCN1S(=O)(=O)c1ccc(C(=O)N(CCCN(C)C)c2nc3ccc(Br)cc3s2)cc1 (stereo not drawn)	258*	117	0	76*
O=[N+]([O-])c1ccccc1S(=O)(=O)Nc1cccc(S(=O)(=O)N2CCCC2)c1	·	·	0	·
COc1cc([N+](=O)[O-])ccc1N1C(=O)C2C3C=CC(C4CC34)C2C1=O (stereo not drawn)	83	83	1	-15
CN(C)CCCN(C(=O)c1ccc(C(=O)c2ccccc2)cc1)c1nc2c(F)cccc2s1	143*	108	0	13
Cc1[nH]c2ccccc2c1/C=N/Nc1ccc(F)cc1F	0.0*	131	0	6
Cn1c(=O)[nH]c(=O)c2c1nc(SCC(=O)O)n2CCCc1ccccc1	105	100	3	7
COc1ccc(C(=O)COC(=O)CNC(=O)c2ccc(OC)cc2)cc1	100	104	0	-1
CC1Cc2ccccc2N1C(=O)CNCCCN(C)C (stereo not drawn)	·	·	2	·
CCOC(=O)c1cc(-c2ccccc2)sc1NC(=O)C(C)OC(=O)c1ccncc1 (stereo not drawn)	97	98	4	-2
COc1cc(OC)c(C2N(c3ccc(Cl)cc3)C(=O)C3CCCN32)cc1OC (stereo not drawn)	10*	96	0	13
CCC(Cc1ccccc1)n1c(=S)[nH]c2ccccc2c1=O (stereo not drawn)	·	136*	0	+
N#CC(C#N)=C(Nc1ccc(F)cc1)SCc1cccc(F)c1	4.0*[inhibitor]	3.0*[inhibitor]	0	-16
O=C(Nc1cccc(F)c1)C1CCCCC1	·	·	0	·
CCS(=O)(=O)Nc1cccc(C2=NN(S(=O)(=O)CC)C(c3cccs3)C2)c1 (stereo not drawn)	·	17*[inhibitor]	0	32*
C=CCOC(=O)C1=C(C)NC(SCC(N)=O)=C(C#N)C1c1cccs1 (stereo not drawn)	107	110	1	1
O=C(O)c1cc(C(=O)O)cc(-c2ccc(/C=c3/sc4nc5ccccc5n4c3=O)o2)c1	61*[inhibitor]	71*[inhibitor]	·	-37
CCCCNC(=O)Cn1nc([N+](=O)[O-])c([N+](=O)[O-])c1C	110	106	0	0
O=C1CSC(=S)N1Cc1cccnc1	-3.0*	88	0	5
CC1=CC(C)(C)n2c(O)c(N=NC(N)=S)c3cccc1c32	108	146*	2	0
CC[C@]12c3[nH]c4cc(CCC(=O)N(C)C)ccc4c3CCN1C(=O)[C@@H](CC(=O)NCc1ccco1)C[C@@H]2C(=O)N1CCN(C(=O)C2CC2)CC1	·	·	45*	·
O=C(CSc1cc(Cl)ccc1Cl)NCCCn1ccnc1	125	105	0	26*
N=c1c(S(=O)(=O)c2ccc(Cl)cc2)cc2c(=O)n3ccccc3nc2n1C1CCCCC1	96	101	3	1
CCC1Sc2ccccc2N(CC(=O)NCc2ccccc2OC)C1=O (stereo not drawn)	101	101	2	7
SMILES	MEKK2wt PB1 HTS	MEKK3 PB1 HTS	GRK2 aptamer HTS	MEKK2 mut-MEK5
CCN(CC(=O)Nc1ccccc1C(F)(F)F)C(=O)c1ccc(N2C(=O)CCC2=O)cc1	106	101	3	4
COc1ccc(CCNC(=O)c2c[nH]c3ccc(F)cc3c2=O)cc1OC	102	99	10	1
COc1cc(/C=C/C(=O)Nc2ccc(N3CCCCC3)c(S(=O)(=O)Nc3ccccc3Cl)c2)cc(OC)c1OC	32*	110	0	26
CN(CCOc1ccc(Cl)cc1)C(=O)c1cc(S(=O)(=O)N2CCOCC2)ccc1N1CCCC1	·	·	0	·
C=CCc1cccc(/C=N/NC(=O)C(C)Nc2ccc(C)cc2)c1O (stereo not drawn)	107	127	1	0
COC(=O)c1ccc(N2CCN(C)CC2)c(NC(=O)c2sc3ccccc3c2Cl)c1	172*	111	0	22
Cc1ccc(-c2csc(NC(=O)CSc3nc4ccccc4c(=O)n3CCCN(C)C)n2)cc1	207*	107	0	67*
